Vif-A3F inh: qHTS for Inhibitors of Vif-A3F Interactions: qHTS | hit rate 0.2% among 390,000 | Potency, µM (highest dose often 46.1 µM), for the others: at the top dose activity, negative = active | HeLa A3F-eYFP + Vif (tagged APOBEC3F with the HIV-1 protein that degrades it), YFP fluorescence increase; further: potency means the concentration at half of the fitted maximal effect; % of control where 0% means no effect; nearly all actives have a fitted effect of over 65% in size
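Fluorescence increase (Ex 488/Em 500-530) after overnight compound treatment at 37 deg C flags inhibition of Vif-driven A3F-eYFP loss in stable HeLa A3F-eYFP/Vif cells seeded overnight beforehand.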
MCF10A rereplic: A quantitative high throughput screen for small molecules that induce DNA re-replication in MCF 10a normal breast cells. hit rate 2.9% among 350,000. AID 624296, 2012. Potency, µM (doses to about 46.1 µM), for inactives: top-dose activity, positive = re-replication, hits mostly activators. MCF 10A DNA re-replication, Hoechst nuclear intensity, 48 h; further: potency means the concentration at half of the fitted maximal effect; % of control where 0% means no effect; nearly all actives have a fitted effect of over 50% in size
Giardia killer: Small Molecules that selectively kill Giardia lamblia: qHTS; Giardia lamblia trophozoite viability; activity change, % at 7.66 µM, hits read low; hit rate 0.15% among 340,000; in the data active means activity change below about -80%; inconclusive means between about -30% and that limit;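 further: parasites exposed to compound for two days anaerobically before the ATP read; on the % scale 0 is the no-effect control and ±100 the full control effect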
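Luminescence from cellular ATP indicates surviving trophozoites (100 cells/well) following 48 hrs anaerobic compound treatment at 37 deg C; signal develops 15-30 min at room temperature.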
IL-1B inflam inh: qHTS for Inhibitors of Inflammasome Signaling: IL-1-beta AlphaLISA Primary Screen; THP-1 LPS/ATP IL-1B secretion, AlphaLISA, 16 h; stronger effect = lower value; activity change, % at 57.5 µM; hit rate 4.7% among 360,000; in the data active means activity change below about -50%; inconclusive means mostly about -30% to -49%; further: on the % scale 0 is the no-effect control and ±100 the full control effect
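Secreted IL-1B measured by AlphaLISA bead assay after 16 h compound exposure of THP-1 cells; compounds (final up to 57.5 uM) added 1 h before LPS (250 ng/mL) and ATP (1.25 mM) stimulation; lower signal means less secretion.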
SW480 rerep: A quantitative high throughput screen for small molecules that induce DNA re-replication in SW480 colon adenocarcinoma cells. SW480 DNA re-replication, Hoechst DNA content imaging, 48 h. AID 624297, 2012. hit rate 1.8% among 340,000. Potency, µM (titrated, usually from 46.1 µM), inactives show top-dose re-replication activation, hits mostly activators; further: potency means the concentration at half of the fitted maximal effect; % of control where 0% means no effect; nearly all actives have a fitted effect of over 55% in size
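Image-based read-out: total Hoechst fluorescence of nuclei (405 nm excitation, 500-530 nm emission), with hits raising the fraction of high-intensity nuclei. SW480 colon cells incubated 48 hr with compounds at 37 C.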
Vif-APOBEC3G blk: qHTS for Inhibitors of Vif-A3G Interactions: qHTS | DNA dC->dU-editing enzyme APOBEC-3G (Homo sapiens), Q9HC16 | HeLa A3G-eYFP + Vif (tagged APOBEC3G with the HIV-1 protein that degrades it), YFP fluorescence, overnight | Potency, µM (series often up to 46.1 µM), for inactives: at the highest dose activity, negative = active, usual class: inhibitors | hit rate 0.076% among 410,000; further: potency means the concentration at half of the fitted maximal effect; on the % scale 0 is the no-effect control and ±100 the full control effect; nearly all actives have a fitted effect of over 60% in size
Target sequence (Q9HC16 whole entry, looked up): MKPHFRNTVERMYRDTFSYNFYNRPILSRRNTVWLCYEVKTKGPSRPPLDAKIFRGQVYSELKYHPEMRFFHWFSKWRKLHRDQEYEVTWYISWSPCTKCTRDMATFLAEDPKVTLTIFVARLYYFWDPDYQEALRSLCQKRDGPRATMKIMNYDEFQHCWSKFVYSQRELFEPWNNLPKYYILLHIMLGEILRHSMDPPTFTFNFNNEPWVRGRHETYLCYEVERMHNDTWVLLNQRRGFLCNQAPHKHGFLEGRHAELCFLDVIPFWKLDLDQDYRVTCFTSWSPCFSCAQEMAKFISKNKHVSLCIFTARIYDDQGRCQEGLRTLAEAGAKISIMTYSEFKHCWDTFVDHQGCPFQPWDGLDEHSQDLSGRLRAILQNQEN
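HeLa cells stably expressing Vif and C-terminally eYFP-tagged A3G, seeded overnight at 37 deg C, then exposed to compound by pintool overnight at 37 deg C. Rise in yellow fluorescence (Ex 488/Em 500-530, Acumen) marks blocked Vif-driven A3G degradation.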
* marks the source's active call; other numbers are inactive results; i = inactive; ? = inconclusive; . = no result shown; [ ] = another dose, or the depositor's remark. Only some compounds are listed: those with a hit (about 6.9% of all), similar ones and a draw of the others. Unless noted, the call rests on the fitted dose curve; in most records, active means well fitted curve in the direction sought with a large enough effect; inconclusive means small, poorly fitted or top-dose-only effect, or another doubt; inactive means no such curve, though single readings can be large; an effect the other way counts as inactive or inconclusive.

SMILES	Vif-A3F inh	MCF10A rereplic	Giardia killer	IL-1B inflam inh	SW480 rerep	Vif-APOBEC3G blk
Cc1ccc(Cn2c(CNS(=O)(=O)c3ccc(C(C)(C)C)cc3)nc3cccnc32)cc1	-2%	.	.	.	.	6%
CC1=C(C(=O)OCc2ccccc2)C(c2cccc([N+](=O)[O-])c2)NC(=O)N1C (stereo not given)	11%	0.82µM*	6	10	-59%	1%
COc1cc2c(-c3cc(Br)ccc3O)nc3c(c(C)nn3-c3ccccc3)c2cc1OC	2%	.	.	.	.	2%
CCCCc1ccc(-c2csc(/C(C#N)=C\c3ccco3)n2)cc1	-25%	18µM*	18	-3	?	-1%
Nc1ncnc2c1ncn2C1O[C@H](CO)[C@@H](O)[C@@H]1O (stereo not given in full)	8%	-23%	?	16	-30%	-2%
CCC(=O)N1CCc2cc(S(=O)(=O)NC(Cc3ccccc3)C(=O)Nc3cccc(OC)c3)ccc21 (stereo not given)	4%	.	.	.	.	-2%
CC(C)=CC1C(C(=O)Nc2ccc(S(=O)(=O)N3CCOCC3)cc2)C1(C)C (stereo not given)	6%	?	20	-64*	-441%	0%
Nc1nc(N)c2c(Oc3ccc(F)cc3)cccc2n1	.	.	.	.	.	1%
O=C(NN=Cc1cccc2ccccc12)C(=O)NN=Cc1cccc2ccccc12	?	2.3µM*	-2	-20	?	2%
O=C(Nc1cc2ccc(O)cc2oc1=O)c1ccccc1	-11%	.	.	.	.	4%
CCCCC(=O)NC(=S)NNC(=O)CC#N	-7%	-2%	16	1	2%	1%
Cc1c2cnn(CC(=O)N3CCN(c4ccccc4)CC3)c(=O)c2c(C)n1Cc1ccc(F)cc1	1%	.	.	.	.	4%
COC(=O)CNC(c1ccccc1)c1cc(Br)ccc1N (stereo not given)	?	6%	23	30	-1%	-3%
CCOc1ccc(-c2nc(N)ncc2Oc2ccc(OC)cc2)c(O)c1	1%	?	-7	-87*	-74%	-5%
N#C/C(=C\c1ccccc1)C(=O)NCc1ccc(F)cc1	-31%	?	-3	-98*	5%	0%
COc1ccc(OC)c(NC(=O)CCc2nnc3ccc(N4CCC(C)CC4)nn23)c1	2%	-2%	-20	-50*	-2%	-1%
Cn1c(=O)n(Cc2ccccc2)c(=O)c2c1nc1n2CCN1Cc1ccco1	-7%	0.73µM*	27	0	?	-5%
CC(C)c1ccc(C(=O)Nc2ccc(N3CCOCC3)cc2)cc1	4%	23µM*	-20	7	?	-5%
O=C(C1=C[C@H](c2ccccc2)C[C@H](OCc2ccc(CO)cc2)O1)N1CCN(Cc2ccccc2)CC1	7%	?	2	-60*	-17%[9.22 µM]	-3%
CCOc1ccc(CCNC(=O)c2cccc(-n3c(C)nc4cccnc43)c2C)cc1	3%	.	.	.	.	8%
COc1ccc(Cl)cc1NC(=O)C1CCN(S(=O)(=O)c2ccc(F)cc2)CC1	0%	.	.	.	.	3%
O=c1ccc(N=Nc2ccccc2)ccc1O	-15%	?	3	-98*	?	1%
CSc1nccc(-c2nn(-c3ccc(C)cc3)ccc2=O)n1	-15%	8.2µM*	-2	146	13µM*	?
Cc1cc(Cn2cnc3c(cnn3C(C)(C)C)c2=O)ccc1F	.	.	.	.	.	2%
CCOC(=O)c1ccc(NC(=O)COc2ccccc2CNCCc2ccccc2)cc1	3%	2.3µM*	-16	-88*	-12%	-13%
SMILES	Vif-A3F inh	MCF10A rereplic	Giardia killer	IL-1B inflam inh	SW480 rerep	Vif-APOBEC3G blk
COc1ccccc1[C@@H]1C(c2ccccc2)=NN(c2ccc(Br)cc2)[C@H]1C(=O)N1CCOC1=O	-4%	3.3µM*	-6	-22	?	-2%
Nc1nc(Br)c2ccccc2c1-c1ccccc1	17%	22µM*	26	-4	?	-11%
COc1ccc(OC)c(C2CC(c3ccccc3)=NN2C(=S)Nc2ccccc2)c1 (stereo not given)	-14%	4.1µM*	4	34	4.6µM*	?
COC(=O)c1ccc(CSc2nc3ccc(S(N)(=O)=O)cc3[nH]2)cc1	7%	4%	15	-101*	-1%	-3%
O=C(NC(=S)Nc1ccccc1N1CCCCC1)c1ccco1	0%	?	12	14	-2%	-5%
C=CCN1C(=O)/C(=C2/Sc3ccc(OC)cc3N2C)SC1=NCc1ccccc1	-4%	0%	-9	1	-2%	0%
Cc1cc(O)ccc1NC(=O)Cc1cccc2ccccc12	9%	3%	2	12	9%	-9%
COc1ccc2nc(C(F)(F)Cl)c(C#N)c(N)c2c1	9%	?	-12	-72*	?	-15%
Cn1c2ccccc2c2nnc(SCC(=O)Nc3cccc(C(=O)O)c3)nc21	0%	-8%	6	11	16%	-9%
COc1ccc(-c2nc3sc(CCNC(=O)c4cc(OC)c(OC)c(OC)c4)c(C)n3n2)cc1	3%	.	.	.	.	-6%
COc1ccccc1CNc1nc(NCc2cccc(OC)c2OC)c2sccc2n1	.	.	.	-90*	.	-8%
Cc1n(Cc2ccccc2)c2cc([N+](=O)[O-])ccc2[n+]1Cc1ccccc1	0%	-6%	19	-14	1%	2%
COc1cc(Cl)c(NC(=O)CN(C)S(=O)(=O)c2ccc3[nH]c4c(c3c2)CCCC4)c(OC)c1	3%	.	.	.	.	1%
COCCCNc1nc2ccccc2nc1NS(=O)(=O)c1ccccc1	22µM*	-5%	11	0	3%	1%
COc1ccc(Nc2nc(N)c(C(=O)c3ccc(F)cc3)s2)cc1	1%	2.6µM*	9	-22	4.1µM*	?
O=C(Nc1ccccc1N1CCOCC1)c1ccc([N+](=O)[O-])s1	4%	?	-89*	31	16µM*	-5%
CCc1nc2ccc(C(=O)NCc3cccs3)cn2c1N(C)Cc1nccs1	.	.	.	-54*	.	-4%
O=C1C=CC(=O)N1c1cccc(-c2ccccc2)c1	-1%	21µM*	9	-65*	?	-26%
COc1cccc(CC2(CO)CCCN(Cc3[nH]c4ccc(C)cc4c3C)C2)c1 (stereo not given)	-6%	3.3µM*	29	0	?	?
O=C(Nc1ccc(-c2csc(Nc3ccc(Cl)cc3)n2)cc1)c1ccccc1	-3%	3%	11	12	-7%	-5%
